The sequences below were run on PPARg:RXRa 270nM:90nM, anti-RXR (NR concentration 270 nM, RXRa partner concentration 90 nM) (assay: PBM binding z-score (relative to random genomic background probes); higher = stronger binding; sequences stand for … in GC…GCGATTGACAGCGTAGAATGAAGG).
Procedure, shortened: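 Binding buffer was PBS pH 7.4 with 2% milk, 0.02% Triton X-100, 1 mM DTT, 0.2 mg/mL BSA and 0.4 mg/ml salmon testes DNA. In it, ligand-free nuclear receptor dimers were incubated 1 h on custom Agilent 4×180K protein-binding microarrays carrying double-stranded probes. Antibodies against each partner (one per run) detected binding, and z-scores were calculated against random background probes after regression normalization of scanned fluorescence.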
With TCATATAGGTAAAGGTGAAAGTAGAACGATATGA the PBM binding z-score was 4.54. In the case of CCGAGTAGGTTATGCGGCATTCAGGCAACGGTGA, the PBM binding z-score is reported as 1.06. TCAGCCAGGTGAAGGTAACTCAGGTACGCAGTCG showed a PBM binding z-score of 1.32. In the case of ACTAGCAGGCCAAGTTTGGGTTACTCAAACAAAG, the PBM binding z-score is reported as -0.325. In the case of CCTCGGAGGAAAACAGGAGGTCAGAGCTGCCAGA, the PBM binding z-score is reported as -0.0182. Work on ATATGTTGGTTAGCTGGGGTCATTCAGACTAGGC yielded a PBM binding z-score of 2.46. With GCTTACGGGCCAAAGGTTATAGCATGAATAGAAT the PBM binding z-score was 7.11. Work on GCTAGCAGGCCATTTGGGTCACTTAATGACGGGC yielded a PBM binding z-score of 0.681. In the case of ATCGAAAGGTCGAAGGTGAGTAAACCCACCCGAA, the PBM binding z-score is reported as 5.19. TTACCAATGTGAAGGTCGTTGATCCCTCTGTAGA was tested, and the PBM binding z-score was 1.1. TCATATAGGTTATACAGGTGAAAGTCGGCATCTA was tested, and the PBM binding z-score was 3.17. AATACAGGGTCACTAGGCCAGAGCAGGTACGAAT showed a PBM binding z-score of 6.45. In the case of CCAGACAAGTGAAAGGTAACTCAGTCTGGTACGC, the PBM binding z-score is reported as 2.61. For CCTACTGGGCCACGAAGGGTCATTGATTCAGTGA, the PBM binding z-score was 3.45. In the case of CAGCTTAGGTCAGGGCCAGTATAGGAGGAACGTT, the PBM binding z-score is reported as 0.732. TCGCCTAGGTCATGCGGGCCAGTATAGTGTCGGC gave a PBM binding z-score of 2.12. Work on ATCGAAAGGTCGAGGTGAGTAAAGAGAAAGGGAA yielded a PBM binding z-score of 3.83. ATACCAAGGTGATCGTGAGGGCGTTGATACTAAC showed a PBM binding z-score of -0.183. For CCTAATGGGCCATCAGGTCATTGATATCAACGTT, the PBM binding z-score was 2.54. TAGCCTAGGTCATTCGGCCAGTATAGTACGCATC was tested, and the PBM binding z-score was 2.43. With TAAATGAGGTTATAAGATCAGGGAACGTTGCAAA the PBM binding z-score was 2.73. Work on AGAATAAGGTTAAGATCAGGGAAACAGAATACAT yielded a PBM binding z-score of 1.62. TAGCGTAGGTCATTCAGGGGCCAGTATAGAAAGC showed a PBM binding z-score of 2.55. Sequence TTTTGTAGATCAAGCAGGTTAAGAAAGCCTGAGT has a PBM binding z-score of 0.238. ATCTCTAGGTAACCAAGTTCAGTGATTGCCGAAC showed a PBM binding z-score of 0.803. Work on TCATATAGGTAGAAGGTGAAAGTCGGTGTGGTAA yielded a PBM binding z-score of 6.84. ACAGACAGGTGATGAAGGTAATTCAGGCTATCAT gave a PBM binding z-score of -0.256. In the case of AGAACGAGGGAAATGAGTTGATAGCACGGGTGGC, the PBM binding z-score is reported as -0.497. For ACTTACGGGTCAACGAGGTTATAACACGCGTATA, the PBM binding z-score was 5.54. In the case of ACAGACCGGTGATGAAGGTAACTCAGGCTATCAT, the PBM binding z-score is reported as 0.0547. AGAATGAGGTTATACGTAGATCATGGAAGAAAGT was tested, and the PBM binding z-score was 2.58. For TGAATGAGGTTGTAAGATCAGGGAACGTTGCAAA, the PBM binding z-score was 0.349. In the case of ACTAGCAGGCCAAGTTTGGGACACTCAAACAAAG, the PBM binding z-score is reported as -0.814. In the case of CGTCAAAGTTCAGGGTAACGTAACAGAAAGCAGC, the PBM binding z-score is reported as 3.57. ACAATTAGTTGAGACGAGGGCAACCGATAGGTTG showed a PBM binding z-score of 0.375. In the case of TCGAGTAGGTTAGTCGGGGCATTCAGCCAACATA, the PBM binding z-score is reported as 0.553. CAAACTCGGTCAAGGTCAAAGTCGGTTTGTGCCA showed a PBM binding z-score of 4.8. With CCTACTGGGACATCAGGTCATTGATATCAACGTT the PBM binding z-score was 3.36. Sequence AGTCAAAGTTCAGGACGGGGTAACGTAAAGCACG has a PBM binding z-score of 5.07. Sequence ATCTCTAGGTAAAGATAGTTTAGTGAATGCAAAT has a PBM binding z-score of 0.218.

— the supplement of paper PMC6555819
